This passage reports Potency results from PubChem BioAssay (NCATS).

Experiment in all cases: qHTS profiling for inhibitors of Plasmodium falciparum proliferation (AID 504749); note: nearly all actives have a fitted effect of over 60% in size
What all share (settings): P. falciparum in erythrocytes, SYBR Green DNA, 72 h; series mostly up to 28.7 µM

The subject of test [1] is PC26. In short, it runs like this: (§1)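 Quantitative HTS: compounds pinned into medium, infected erythrocytes added (0.3% parasitemia, 2.5% hematocrit), 72 h culture at 37 C under 5% CO2. Saponin/Triton lysis with SYBR Green I, overnight RT, then fluorescence read.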
The test system of test [2] is PC49. The procedure, abridged: as §1
Test [3] deals with SC27B. The procedure, abridged: as §1
Test [4] relates to TAB109. The procedure, abridged: as §1
The test system of test [5] is TAB113. The procedure, abridged:
as §1

The test system of test [6] is TAB165. In short, it runs like this:
as §1

Test [7] has as its system W2. The procedure, abridged:
as §1

Inconclusive results are not listed. Calls of active or inactive are those of the source. Calls come from the whole dose curve; as a rule, active = well fitted inhibition curve with a large enough effect; inconclusive = small, poorly fitted or top-dose-only effect; inactive = flat fitted curve, though single readings scatter.
Potency is the fitted concentration of half-maximal effect.

`CCC(N)Cc1c[nH]c2ccccc12` (configuration not stated): the Potency result in test [1], in test [2], in test [3], in test [4], in test [5] and in test [6] was “inactive” in each case. Moreover, the Potency result in test [7] was “inactive”.

Take `O=c1[nH]c(=O)n(Cl)c(=O)n1Cl`: the Potency entry in test [1], in test [2], in test [3], in test [4], in test [5] and in test [6] was “inactive” each time. Besides, the Potency result in test [7] was “inactive”.

Take `[N-]=[N+]=CC(=O)OCC(N)C(=O)O` (configuration not stated): the Potency entry in test [1], in test [2], in test [3], in test [4], in test [5] and in test [6] was “inactive” throughout. In addition, the Potency entry in test [7] was “inactive”.

Regarding `CC(C)CCON=O`, the Potency entry in test [1], in test [2], in test [3], in test [4], in test [5] and in test [6] was “inactive” each time. Besides, the Potency result in test [7] was “inactive”.

For the compound `CCC1(C)CC(=O)NC(=O)C1`, the Potency result in test [1], in test [2], in test [3], in test [4], in test [5] and in test [6] was “inactive” each time. Also, the Potency entry in test [7] is “inactive”.

As to `FC(F)OC(F)(F)C(F)Cl` (configuration not stated), the Potency result in test [1], in test [2], in test [3], in test [4], in test [5] and in test [6] was “inactive” each time. The Potency entry in test [7] was “inactive”.

Turning to `c1ccc2cc(CC3=NCCN3)ccc2c1`, the Potency result in test [1], in test [2], in test [3], in test [4], in test [5] and in test [6] was “inactive” each time. For the same compound, the Potency result in test [7] is “inactive”.

For the compound `ClC=C(Cl)Cl`, the Potency entry in test [1], in test [2], in test [3], in test [4], in test [5] and in test [6] was “inactive” in each case. In addition, the Potency result in test [7] is “inactive”.

Regarding `CN1C2CCC1CC(OC(c1ccccc1)c1ccc(Cl)cc1)C2` (configuration not stated), the Potency was 7.57 µM (active) in test [1]; 5.01 µM (active) in test [2]; 11.2 µM (active) in test [3]; 7.08 µM (active) in test [4]; 7.94 µM (active) in test [5]; 5.01 µM (active) in test [6]. In addition, the Potency in test [7] is 2.39 µM (active).

For the compound `O=C(CCl)c1ccc(Oc2ccc(C(=O)CCl)cc2)cc1`, the Potency result in test [1], in test [2], in test [3], in test [4], in test [5] and in test [6] was “inactive” throughout. Also, in test [7], the Potency result was “inactive”.

For the compound `O=C1CCCCC1CN1CCCCC1` (configuration not stated), the Potency entry in test [1], in test [2], in test [3], in test [4], in test [5] and in test [6] was “inactive” in each case. Also, the Potency entry in test [7] was “inactive”.

As for `CC(C)Nc1ccc(Nc2ccccc2)cc1`, the Potency in test [1] is 4.78 µM (active); in test [3] it was 12.6 µM (active); in test [4] it was 7.94 µM (active); in test [5], 10 µM (active); in test [6], 7.94 µM (active); in test [7], 4.78 µM (active). Besides, the Potency result in test [2] is “inactive”.

With `Oc1cccc[c]1[Hg][Cl]`, the Potency in test [1] is 12 µM (active); in test [2], 14.1 µM (active); in test [3] it was 10 µM (active); in test [4] it was 3.98 µM (active); in test [5], 10 µM (active); in test [6] it was 7.94 µM (active). Further, in test [7], the Potency is 4.78 µM (active).

With `O=[N+]([O-])c1ccccc1`, the Potency result in test [1], in test [2], in test [3], in test [4], in test [5] and in test [6] was “inactive” each time. Besides, the Potency result in test [7] was “inactive”.

In the case of `C#CC(C)(O)CC` (configuration not stated), the Potency entry in test [1], in test [2], in test [3], in test [4], in test [5] and in test [6] was “inactive” throughout. Besides, the Potency entry in test [7] was “inactive”.

On to `Oc1cc(Cl)c(Cl)cc1Cl`, for which the Potency entry in test [1], in test [2], in test [3], in test [4], in test [5] and in test [6] was “inactive” each time. Further, the Potency result in test [7] was “inactive”.

For the compound `N#CN`, the Potency result in test [1], in test [2], in test [3], in test [4], in test [5] and in test [6] was “inactive” in each case. The Potency result in test [7] is “inactive”.

As for `CC(=O)O[C@H]1CC[C@H]2[C@@H]3CCC4=CC(=O)CCC4=C3C=C[C@]12C`, the Potency result in test [1], in test [2], in test [3], in test [4], in test [5] and in test [6] was “inactive” each time. Further, the Potency entry in test [7] is “inactive”.

In the case of `O[C@H]1[C@H]2[C@H](O)CCCN2C[C@H]1O`, the Potency entry in test [1], in test [2], in test [3], in test [4], in test [5] and in test [6] was “inactive” in each case. Besides, the Potency entry in test [7] was “inactive”.

Take `CC(=O)OO`: the Potency entry in test [1], in test [2], in test [3], in test [4], in test [5] and in test [6] was “inactive” throughout. For the same compound, the Potency entry in test [7] was “inactive”.

In the case of `[O]=[Cd]`, the Potency entry in test [1], in test [2], in test [3], in test [4], in test [5] and in test [6] was “inactive” each time. The Potency entry in test [7] was “inactive”.

In the case of `CCON=O`, the Potency result in test [1], in test [2], in test [3], in test [4], in test [5] and in test [6] was “inactive” throughout. In test [7], the Potency result was “inactive”.

On to `ClC1C(Cl)C(Cl)C(Cl)C(Cl)C1Cl` (configuration not stated), for which the Potency entry in test [1], in test [2], in test [3], in test [4], in test [5] and in test [6] was “inactive” in each case. The Potency result in test [7] was “inactive”.

In the case of `CNC(C)C(O)c1ccc(O)cc1` (configuration not stated), the Potency entry in test [1], in test [2], in test [3], in test [4], in test [5] and in test [6] was “inactive” throughout. In addition, the Potency entry in test [7] was “inactive”.

On to `N#CC1(N2CCCCC2)CCCCC1`, for which the Potency entry in test [1], in test [2], in test [3], in test [4], in test [5] and in test [6] was “inactive” in each case. Moreover, in test [7], the Potency entry is “inactive”.

As for `CNC1(c2ccccc2Cl)CCCCC1=O` (configuration not stated), the Potency entry in test [1], in test [2], in test [3], in test [4], in test [5] and in test [6] was “inactive” each time. Besides, in test [7], the Potency was 4.78 µM (active).
